Data taken from PubChem BioAssay (NCI).
Several values for one entry are separate records, joined by “and”; a condition that tells them apart may be missing. Equal entries are not always repeated. The panel holds about 79,000 compounds, 15% with a hit somewhere; the sample as a whole holds those more often. Where a structure was tested more than once in an assay, its records may differ in their call. Activity calls are given as the source filed them. Cut-off read from the data, not from the text of the source: active = growth inhibition above about 70%; inactive = the rest.

Columns and labels:
[1] = NCI Yeast Anticancer Drug Screen. Data for the rad50 strain (AID 155);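 note: 0% = growth of vehicle-only cultures of the same strain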; settings: S. cerevisiae rad50 strain growth inhibition; at 50.0 µM; stronger effect = higher value
Method in brief: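 Inhibition values express reduced yeast growth in compound-treated cultures relative to vehicle-treated controls.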

[2] = NCI Yeast Anticancer Drug Screen. Data for the mec2-1 strain (AID 157); settings: S. cerevisiae mec2-1 strain, at 50.0 µM, stronger effect = higher value
Method in brief: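 Strain: mec2-1 (DNA repair/cell cycle alteration). Compound exposure, then growth measured; inhibition expressed relative to vehicle.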

[3] = NCI Yeast Anticancer Drug Screen. Data for the sgs1 mgt1 strain (AID 161);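 note: 0% = growth of cultures given vehicle only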; settings: S. cerevisiae sgs1 mgt1 strain, at 50.0 µM, stronger effect = higher value
Method in brief: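 Test agents were incubated with a DNA-repair-mutant yeast strain. Growth was then read and compared against vehicle-treated controls.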

[4] = NCI Yeast Anticancer Drug Screen. Data for the cln2 rad14 strain (AID 165);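 note: 0% = growth equal to vehicle treated cultures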; settings: S. cerevisiae cln2 rad14 strain, at 50.0 µM, stronger effect = higher value
Method in brief: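 Compounds are applied to the cln2 rad14 yeast strain, and growth is then compared with that of vehicle-treated cultures to give inhibition.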

[5] = NCI Yeast Anticancer Drug Screen. Data for the bub3 strain (AID 167); settings: S. cerevisiae bub3 mutant strain, at 50.0 µM, stronger effect = higher value
Method in brief: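 Steps: expose the mutant yeast strain to compound; grow alongside vehicle-treated cultures; measure growth; express inhibition against the vehicle cultures.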

[6] = NCI Yeast Anticancer Drug Screen. Data for the mlh1 rad18 strain (AID 175); settings: S. cerevisiae mlh1 rad18 strain growth inhibition; at 50.0 µM; stronger effect = higher value
Method in brief: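 Read-out is yeast growth inhibition, calculated against vehicle-only controls. The compound was applied to a strain engineered with DNA damage repair alterations.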

Measured: growth inhibition

CC(CC(C#N)(c1ccccc1)c1ccccc1)N1CCCCC1 (centres undefined)
inactive: [1] 27.6% | [2] 14% | [3] -22.9% | [4] 12.1% | [5] 33.5% | [6] 27.4%

Cc1cccc(C)c1OCC1=NCCN1
inactive: [1] 4.75% | [2] 14.3% | [3] 0.1% | [4] -55.6% | [5] 5.5% | [6] -13.1%

CCC(C)CC(C)N (centres undefined)
inactive: [1] 0.6% | [2] 2.7% | [3] 14.5% | [4] 2.65% | [5] -2.45% | [6] 9.15%

CCCCC(=O)O.[Ni]
inactive: [1] -11.2% | [2] -2.65% | [3] -9.7% | [4] -32% | [5] -30.9% | [6] -14.1%

O=C(NC(CSC(c1ccccc1)(c1ccccc1)c1ccccc1)C(=O)O)OCc1ccccc1 (centres undefined)
active: [2] 99.5% | [3] 98.5%
inactive: [1] 63.7% | [4] 51.9% | [5] 47.6% | [6] 58.8%

c1ccc2c(c1)oc1ccccc12
inactive: [1] 2.05% | [2] 11.3% | [3] 7.2% | [4] -64.5% | [5] 4% | [6] -4.1%

Nc1n[nH]c(CCc2nc(N)n[nH]2)n1
inactive: [1] 22.8% | [2] -12.2% | [3] -18.1% | [4] 7.65% | [5] 11.6% | [6] 4.9%

O=[N+]([O-])c1cc(C2CCCCC2)c(O)c([N+](=O)[O-])c1
21.2% (inactive) and 81.8% (active): [5]
18% (inactive) and 80.8% (active): [3]
26% (inactive) and 79.5% (active): [2]
inactive: [1] 47.3% and 47.2% | [4] -8.75% and 59.2%
26.4% (inactive) and 86.3% (active): [6]

C=CCN(CC=C)C1CCOC(OC)C1O (centres undefined)
inactive: [1] -19.4% | [2] -20.5% | [3] -9.35% | [4] -5.05% | [5] -12% | [6] -14.2%

NCCN.NCCN.O=C([O-])C(=O)[O-].[Cl-].[Co+3]
inactive: [1] -22.4% | [2] -16.7% | [3] -31.8% | [4] -0.45% | [5] -24.6% | [6] -29.8%

CNC(C)(C)Cc1ccc(Cl)cc1
inactive: [1] 33.5% | [2] 10.8% | [3] 27.9% | [4] 24.9% | [5] 4.6% | [6] -0.45%

CCOC(=O)C1=C(C)N2CCCOC2(C)C(C(=O)OC)C1c1cccc([N+](=O)[O-])c1 (centres undefined)
inactive: [1] 38% | [2] 10.8% | [3] -6.5% | [4] 18.5% | [5] -34.6% | [6] 27.8%

CN1CCC23c4c5cc(-c6cc7c8c(c6O)OC6C(O)C=CC9C(C7)N(C)CCC896)c(O)c4OC2C(O)C=CC3C1C5 (centres undefined)
inactive: [1] -5.2% and 0.8% | [2] -10.7% and -11.2% | [3] 1.9% and 2.85% | [4] -13.2% and 4.85% | [5] -4.45% and 7.4% | [6] -4.8% and 1.75%

CC1(C)CN1C1=C(Br)C(=O)C(N2CC2(C)C)=C(Br)C1=O
inactive: [1] 18.8% | [2] 0.9% | [3] 7.75% | [4] 9.9% | [5] -0.65% | [6] 30.1%

CN1CCC23CC=CCC2C1Cc1ccc([N+](=O)[O-])cc13 (centres undefined)
inactive: [1] -4.15% | [2] 11.3% | [3] 7.25% | [4] -3.15% | [5] 2.4% | [6] 35%

COC(CN1CCOCCOCCOCC1)CN1CCOCCOCCOCC1
inactive: [1] -9.3% | [2] -6.55% | [3] -29.1% | [4] 15.4% | [5] 14.2% | [6] -17.8%

c1ccc(N2CCNCC2)cc1 (tested in a mixture with another compound)
inactive: [1] -18.1% and 5.8% | [2] 6.7% and -16.3% | [3] -26.1% and -5.8% | [4] -4% and -48.5% | [5] 10.2% and 10.3% | [6] -27.7% and -4.65%

COC(=O)C1C(OC(=O)C(Cl)(c2ccccc2)c2ccccc2)CC2CCC1N2C (centres undefined)
inactive: [1] -5.25% | [2] -6.35% | [3] -19.6% | [4] 7.65% | [5] -21.1% | [6] -6.9%

CC(C)CC1N=C(N(C)N=O)OP1(=O)NNc1ncccn1 (centres undefined)
inactive: [1] -5.5% | [2] -14.9% | [3] -15.4% | [4] 6.65% | [5] 13.8% | [6] 13.9%

CC1=C(C#N)C2(CCN(C)CC2)C(C#N)=C(C)N1
inactive: [1] 13.3% | [2] 8.75% | [3] 3.05% | [4] -27.9% | [5] -3% | [6] -4.4%

CN(C)P(=O)(N(C)C)N1CCCCCC1
inactive: [1] -8.2% | [2] -21.6% | [3] 0% | [4] -18.4% | [5] 3.4% | [6] -10.6%

CC1=CC(=O)NP(=O)(Oc2ccc(C)cc2)N1 (centres undefined)
inactive: [1] -7.7% | [2] 16.1% | [3] -4.65% | [4] -0.75% | [5] -25.3% | [6] -4.4%

CC[P+](C#Cc1ccccc1)(c1ccccc1)c1ccccc1
active: [1] 85.8% | [2] 88.9% | [3] 89% | [4] 87.2% | [5] 87.4% | [6] 87.5%

O=C1C(=O)c2ccccc2-c2ccccc21
inactive: [1] 36.6% and 34.6% | [2] 31.1% and 18.2% | [3] 32.8% and 25.5% | [4] -6.65% and -35.9% | [5] 25.9% and 30.6% | [6] 5.35% and 9.6%

Cc1ccc(N2CC=C(c3ccccc3)OP2(=O)N(CCCl)CCCl)cc1 (centres undefined)
active: [1] 76.8% | [2] 84.8% | [3] 75.4% | [4] 80.7% | [5] 87.9% | [6] 70.2%

C[C@]12CC[C@H](O)C[C@H]1CC[C@@H]1[C@@H]2CC[C@]2(C)[C@@H](C3=CC(=O)OC3)[C@@H](O)C[C@]12O
inactive: [1] -6.05% | [2] -15.8% | [3] 2.35% | [4] -16.8% | [5] -0.15% | [6] 8.1%

O=[N+]([O-])c1cc(-c2ccc([As](=O)(O)O)cc2)ccc1[As](=O)(O)O
inactive: [1] 2.5% | [2] 4.4% | [3] -40% | [4] 9.5% | [5] -22% | [6] -4.15%

c1cc2c(c(NC3=NCCO3)c1)CCCC2
inactive: [1] 3.4% and 5.65% | [2] 1.05% and -2.1% | [3] -2.5% and 6.05% | [4] -45.5% and 0.05% | [5] -5.35% and 39.4% | [6] -1.1% and -6.15%

CCSCCC(N)C(=O)O (centres undefined)
inactive: [1] 0.15% and -21.3% | [2] -13.9% and -15% | [3] -37.8% and -2% | [4] -70.4% and -32.9% | [5] -19.9% and 6.05% | [6] -13.2% and -28.6%

NNC(=O)c1ccc(N)cc1
inactive: [1] -12.1% | [2] -9.75% | [3] -8.3% | [4] 6.05% | [5] 4.75% | [6] 7.1%

CCOC(CNC(=O)c1ccc(S(=O)(=O)F)cc1)OCC
inactive: [1] -4.4% | [2] 27.6% | [3] 22.1% | [4] -5.9% | [5] 42.8% | [6] 26.4%

O=C(O)C(O)C(O)C(O)C(O)C(O)C(O)CO (centres undefined)
inactive: [1] -18.1% | [2] -6.95% | [3] -33.4% | [4] -73.5% | [5] 3% | [6] 2.95%

C1CN2CN3CCN(CN1C3)C2
inactive: [1] 13.1% | [2] 12.2% | [3] 20.9% | [4] 33.2% | [5] 10.2% | [6] 13.8%

CC(C)C(=O)[O-].CC(C)C(=O)[O-].N.N.N.N.[Co+3].[O-][Cl+3]([O-])([O-])[O-]
inactive: [1] -17.1% and -29.1% | [2] 4% and 16.6% | [3] -54% and -56.5% | [4] 9.9% and 23.4% | [5] -6.75% and -12.6% | [6] -11.2% and -8.35%

Nc1nc(N)c2n[nH]nc2n1
inactive: [1] -18.5% | [2] -6.45% | [3] -22.1% | [4] -105% | [5] 3.55% | [6] -15.3%

O=C1OC(=O)C2C3C=CC(O3)C12 (centres undefined)
inactive: [1] -9.15% and -16.2% and 22.6% | [2] -14.2% and -0.8% and -0.1% | [3] -25.2% and 3.95% and 14.6% | [4] 6% and 1.55% and 10.6% | [5] -42.2% and -28.7% and 6.3% | [6] -6.4% and -16.8% and 19.6%

COC(=O)C1C(=O)CC2N(C)C1C(C)(C)C2(C)C (centres undefined)
inactive: [1] 47.9% | [2] 21.4% | [3] 60.6% | [4] 4.8% | [5] 38.4% | [6] 56.1%

CCOP(=O)(OCC)C(C)(C)OC(=O)NC(F)(F)F
inactive: [1] -18.7% | [2] -15.2% | [3] -2.25% | [4] 5.25% | [5] -10.1% | [6] 3%

CC(=O)OC1(c2nccc3ccccc23)CCN(Cc2ccccc2)CC1
inactive: [1] 17.8% | [2] 9.45% | [3] 6.8% | [4] -8.3% | [5] 7.25% | [6] 12%
